Many of the other results were omitted from the sample, so hits are more common in it than they were.
NOMO-1 viab – STK33 inhibitor candidate reducing NOMO-1 cell viability. NOMO-1 AML viability, CellTiter-Glo luminescence, 72 h. inhibition, % (no concentration beside the values). 37,000 tested, 7.5% active; in the data active = inhibition above about 80%
STK33 inh – human STK33 kinase inhibition; ADP-Glo luminescence, MBP substrate; 27,000 tested, 0.44% active; Q9BYT3; inhibition, % at 12.5 µM; in the data active = inhibition above about 20%
Target sequence (Q9BYT3 whole entry, looked up): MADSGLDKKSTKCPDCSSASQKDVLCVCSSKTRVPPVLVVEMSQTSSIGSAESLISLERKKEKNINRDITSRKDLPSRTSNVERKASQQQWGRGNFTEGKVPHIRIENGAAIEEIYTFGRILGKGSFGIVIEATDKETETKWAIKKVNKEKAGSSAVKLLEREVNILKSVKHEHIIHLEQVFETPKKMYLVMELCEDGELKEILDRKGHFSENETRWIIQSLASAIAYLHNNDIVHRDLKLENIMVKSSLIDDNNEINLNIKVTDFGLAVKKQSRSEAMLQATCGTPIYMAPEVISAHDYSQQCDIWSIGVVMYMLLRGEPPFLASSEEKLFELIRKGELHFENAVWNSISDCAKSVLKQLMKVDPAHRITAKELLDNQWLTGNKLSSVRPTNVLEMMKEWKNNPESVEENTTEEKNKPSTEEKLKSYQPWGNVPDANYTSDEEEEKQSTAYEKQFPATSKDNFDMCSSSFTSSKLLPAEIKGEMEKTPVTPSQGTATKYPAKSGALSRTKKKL
PD-1 reverse act – reversal of PD-1 mediated T-cell inhibition. 29,000 tested, under 10 active. activation, % (no concentration beside the values). primary human CD4 T cells, PD-L1 beads, CellTiter-Glo 96 h; call rule not given here;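 note: 0% = median vehicle wells and 100% = positive control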
* marks the source's active call; other numbers are inactive results; ? = inconclusive; . = not tested or not shown; ! = not active in a repeat.

SMILES	NOMO-1 viab	STK33 inh	PD-1 reverse act
Cc1ccc(N(CC(O)Cn2c3ccccc3c3ccccc32)S(C)(=O)=O)c(C)c1 (stereo unspecified)	90*	2	0
Cc1sc(N)nc1C12CC3CC(CC(C3)C1)C2	105*	.	-1
C[C@H](CO)N1C[C@H](C)[C@H](CN(C)Cc2ccc(C(F)(F)F)cc2)Oc2ccc(NS(=O)(=O)c3ccccc3)cc2C1=O	29	.	-3
C[C@@H]1CN([C@H](C)CO)C(=O)c2cccc(NC(=O)NC3CCCCC3)c2O[C@@H]1CN(C)Cc1ccc(-c2ccccc2)cc1	37	.	1
O=C(Cn1cnc2ccccc2c1=O)Nc1ccc(Cl)c(Cl)c1	33	3	-1
C[C@@H]1CN([C@H](C)CO)C(=O)c2cccc(NC(=O)Nc3ccc4c(c3)OCO4)c2O[C@H]1CN(C)Cc1ccccc1	97*	.	-3
C[C@H]1CN([C@@H](C)CO)C(=O)Cc2cc(NC(=O)Cc3ccccc3)ccc2O[C@H]1CN(C)Cc1ccc(Cl)c(Cl)c1	?	3	-2
CC(O)CNc1nc2c(c(=O)n(Cc3ccccc3F)c(=O)n2C)n1C (stereo unspecified)	-1	3	0
CS(=O)(=O)N(CC(=O)Nc1ccccc1C(=O)N1CCOCC1)c1cccc(Cl)c1Cl	15	1	1
C[C@@H]1CN([C@@H](C)CO)C(=O)Cc2cc(N(C)C)ccc2O[C@@H]1CN(C)Cc1ccc(C(=O)Nc2ccccc2N)cc1	140*	.	-3
C[C@H](CO)N1C[C@H](C)[C@@H](CN(C)C(=O)Nc2ccc(C(F)(F)F)cc2)Oc2ccc(NC(=O)Nc3ccc(F)cc3)cc2C1=O	19	2	-2
C[C@H](CO)N1C[C@H](C)[C@H](CN(C)Cc2ccccc2)Oc2c(NC(=O)c3ccc(-c4nccs4)cc3)cccc2C1=O	16	.	1
Oc1c(C(Nc2ccccn2)c2cccc(F)c2)cc(Cl)c2cccnc12 (stereo unspecified)	113*	1	.
CCC(C)C(=O)c1c(O)cc2c(c1O)CC(CC=C(C)C)C(C)(C)O2 (stereo unspecified)	88*	-8	-7
COC(=O)[C@]1(CO)N=C(c2ccc(OCCCO)cc2)O[C@@H]1c1ccccc1N=[N+]=[N-]	.	-9	.
CCOc1ccc(NC(=O)C(C)Sc2nnnn2-c2ccccc2)cc1 (stereo unspecified)	23	-1	1
C[C@H](CO)N1C[C@H](C)[C@H](CN(C)Cc2ccc(C(=O)Nc3ccccc3N)cc2)Oc2c(NS(C)(=O)=O)cccc2C1=O	52	.	1
CC(C)(C)c1ccc(OCC(=O)Nc2ccccc2-c2nc3ccccc3s2)cc1	5	-2	-2
Cc1ccc2nc(-c3cccc(NC(=O)COc4ccccc4)c3C)oc2c1	62	6	0
O=C(CCSc1nc2ccccc2o1)N1CCOCC1	-11	3	.
Cn1c(SCC(=O)Nc2ccc(Br)cc2Cl)nnc1-c1ccncc1	-7	-3	-1
C[C@H](CO)N1C[C@H](C)[C@H](CN(C)Cc2ccc3c(c2)OCO3)Oc2ccc(NC(=O)CCCCCC(=O)Nc3ccccc3N)cc2CC1=O	132*	.	0
C=CCOC(=O)[C@H]1[C@@H]2C(=O)O[C@@H](c3ccccc3)[C@@H](c3ccccc3)N2[C@@H](c2ccc(OCCOC(=O)[C@H]3C[C@H]4C(=O)N[C@@H](CCCCNC(C)=O)C(=O)N4[C@H]3c3cccc(OCCO)c3)cc2)[C@]12C(=O)Nc1ccccc12	.	2	.
Cc1cc(C)c(S(=O)(=O)N(C)CC(=O)Nc2ccc(F)c(Cl)c2)c(C)c1	28	0	-1
Cc1nc(-c2ccncc2)nc(NCCNc2cc(C(F)(F)F)ccn2)c1Cl	9	.	0
SMILES	NOMO-1 viab	STK33 inh	PD-1 reverse act
O=C(COc1ccc2cc(Br)ccc2c1)Nc1cccc([N+](=O)[O-])c1	17	6	-1
COc1ccc(NC(=O)Nc2ccc3c(c2)C(=O)N([C@@H](C)CO)C[C@H](C)[C@H](CN(C)Cc2ccc(-c4ccccc4)cc2)O3)cc1	29	3	5
C=C1C(=O)O[C@@H]2C=C(C)[C@@H]3CC[C@@](C)(O)[C@@H]3C[C@H]12	38	1	0
COc1ccc(NC(=O)N(C)C[C@H]2Oc3c(NC(=O)Nc4ccc(C(F)(F)F)cc4)cccc3C(=O)N([C@@H](C)CO)C[C@H]2C)cc1	88*	.	-2
C[C@H]1CN([C@@H](C)CO)C(=O)Cc2cc(NC(=O)Nc3ccc(F)cc3)ccc2O[C@H]1CN(C)Cc1ccc(-c2ccccc2)cc1	110*	-1	0
COC(=O)c1ccccc1NC(=O)CN(c1ccc(C)c(Cl)c1)S(C)(=O)=O	29	-6	0
C[C@H](CO)N1C[C@H](C)[C@H](CN(C)Cc2ccc(C(=O)O)cc2)Oc2c(NC(=O)c3nc4ccccc4s3)cccc2C1=O	21	.	-1
C[C@H]1CN([C@@H](C)CO)C(=O)c2cc(NC(=O)Nc3ccccc3)ccc2O[C@H]1CN(C)Cc1ccc(Cl)c(Cl)c1	100*	1	-2
NNC(=O)Cn1c2ccccc2c2ccccc21	100*	.	-3
COc1ccccc1CCNC(=O)c1ccoc1C	10	-2	1
COc1ccc(-n2nc3ccc(NC(=O)c4ccc(-c5ccccc5)cc4)cc3n2)cc1	21	.	1
C[C@@H]1CN([C@@H](C)CO)C(=O)Cc2cc(NC(=O)Cc3ccccc3)ccc2O[C@@H]1CN(C)Cc1ccc(C(=O)Nc2ccccc2N)cc1	96*	.	-2
COC(=O)C1=CN(c2cccc(C(F)(F)F)c2)C=C(C(=O)OC)C1c1ccsc1	18	.	-1
O=C(Nc1cccc(Br)c1)c1cccc2c1C(=O)c1ccccc1-2	102*	.	-1
COC(=O)c1ccc(C(=O)OC)cc1	20	.	1
C[C@@H]1CN([C@@H](C)CO)C(=O)c2cc(NC(=O)CCCCCC(=O)Nc3ccccc3N)ccc2O[C@@H]1CN(C)Cc1ccc2c(c1)OCO2	95*	.	-1
COc1cc(-c2oc3cc(O)cc(O)c3c(=O)c2O)ccc1O	26	52*	1
CC(=O)Oc1ccc2occ(C(=O)c3ccc(Br)s3)c2c1	41	.	-1
CC(C)c1ccccc1NC(=O)CSc1nc(-c2ccccc2)cc(=O)[nH]1	11	-2	1
O=C1C(Nc2ccccc2)=CC(=O)c2ncccc21	142*	9	-61
CCOc1ccccc1NC(=O)c1ccsc1NC(=O)c1cc2ccccc2oc1=O	-14	-2	.
CCOc1ccc(C2C3=C(CCCC3=O)NC3=C2C(=O)CCC3)cc1	5	.	0
O=C(CC1(O)C(=O)N(Cc2ccc(Cl)cc2)c2ccc(Cl)cc21)c1ccccn1 (stereo unspecified)	115*	16	.
CC(C)(C)c1ccc2cc(C#N)c(C#N)cc2c1	140*	.	0
O=C(Cn1cnc2ccccc2c1=O)Nc1ccccc1[N+](=O)[O-]	12	-3	3
SMILES	NOMO-1 viab	STK33 inh	PD-1 reverse act
Cc1ccc(S(=O)(=O)N(C)CC(=O)Nc2ccccc2Cl)cc1	.	0	.
C[C@H]1CN([C@@H](C)CO)C(=O)c2cccc(NC(=O)Nc3ccc(F)cc3)c2O[C@@H]1CN(C)Cc1ccc(Cl)c(Cl)c1	109*	.	.
C[C@@H]1CN([C@H](C)CO)C(=O)c2cccc(NC(=O)c3ccc(-c4nccs4)cc3)c2O[C@@H]1CN(C)Cc1ccc(-c2ccccc2)cc1	60	.	.
CCn1c(SCC(=O)Nc2ccc(C(=O)O)cc2)nnc1-c1ccc(Cl)cc1	31	4	-1
N#Cc1c(NC(=O)CSc2n[nH]c(-c3ccc(Cl)cc3)n2)sc2c1CCCC2	8	-2	1
CC1(C)CC(=O)C2=C(C1)NC(SCC(=O)Nc1ccccc1)=C(C#N)C2c1ccco1 (stereo unspecified)	44	0	-3
O=C(NCCCn1ccnc1)c1cc(-c2ccccn2)nc2ccc(Br)cc12	41	-4	.

Assay outcomes: PubChem, Broad Institute
